The whole screen tested about 1,300 compounds, of which about 750 (58%) were called active. The list shows a part of the results. Values without a mark were called inactive.
What follows are compounds tested against Sulfhydryl oxidase 1 (Homo sapiens) (UniProt O00391) (assay: inhibition of human sulfhydryl oxidase QSOX1 – biochemical, ROS-Glo H2O2 luminescence, HTS, primary screen (AID 1347418)). Conditions: recombinant QSOX1, ROS-Glo H2O2 luminescence; at 12.5 µM; active compounds read high; active = any value above zero.
Chain of Sulfhydryl oxidase 1 (Homo sapiens) (O00391 whole entry, looked up): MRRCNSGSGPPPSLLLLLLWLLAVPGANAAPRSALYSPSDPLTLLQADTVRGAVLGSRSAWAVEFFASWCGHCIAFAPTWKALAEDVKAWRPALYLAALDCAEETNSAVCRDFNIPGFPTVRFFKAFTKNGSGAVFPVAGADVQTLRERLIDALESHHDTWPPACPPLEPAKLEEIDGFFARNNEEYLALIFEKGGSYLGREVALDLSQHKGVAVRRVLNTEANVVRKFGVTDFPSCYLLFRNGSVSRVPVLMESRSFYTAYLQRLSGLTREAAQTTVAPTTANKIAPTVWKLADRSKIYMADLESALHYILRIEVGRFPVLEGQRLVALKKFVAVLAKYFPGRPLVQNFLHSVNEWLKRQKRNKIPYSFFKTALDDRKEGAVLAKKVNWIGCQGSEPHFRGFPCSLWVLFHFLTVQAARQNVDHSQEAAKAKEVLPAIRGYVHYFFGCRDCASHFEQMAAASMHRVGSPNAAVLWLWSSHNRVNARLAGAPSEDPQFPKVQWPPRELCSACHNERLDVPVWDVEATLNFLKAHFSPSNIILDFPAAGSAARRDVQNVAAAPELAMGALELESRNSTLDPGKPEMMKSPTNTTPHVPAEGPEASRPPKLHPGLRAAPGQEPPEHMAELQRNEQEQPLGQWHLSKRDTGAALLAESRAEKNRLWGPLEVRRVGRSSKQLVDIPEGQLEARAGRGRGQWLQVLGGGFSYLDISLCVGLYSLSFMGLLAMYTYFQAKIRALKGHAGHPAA

SMILES	inhibition
Cc1cccc(C(=O)NCN2CCN(c3ccccc3C#N)CC2)c1	-1.8%
Oc1cc2c(cc1O)CN(C(=S)NCCc1ccc(Cl)cc1)CCC2	25.5% (active)
CC1=C(/C=C/C(C)=C/C=C/C(C)=C\C(=O)O)C(C)(C)CCC1	-3%
NCCCNCCCCNCCCN	-1.8%
FC(F)(F)c1ccccc1-n1ccnc1	4% (active)
NC(=O)C(=O)O	-8.6%
NC(Cc1cccc(-c2ccccc2CP(=O)(O)O)c1)C(=O)O (centres undefined)	-2%
N#Cc1cc([N+](=O)[O-])c2sc(C(N)=O)[n+]([O-])c2c1	2.3% (active)
CCN(CC)CCn1c(=O)c(Cc2ccc(OC)cc2)nc2ccccc21	1.7% (active)
CCC1C(=O)OCC1Cc1cncn1C (centres undefined)	5.6% (active)
CN(C)CCOC(c1ccccc1)c1ccccc1	4.3% (active)
CN(C(=O)CCCOc1ccc2[nH]c(=O)ccc2c1)C1CCCCC1	-1.6%
COc1ccc2c(c1)CCC1C2CC[C@@]2(C)C1CC[C@@H]2NCCCCCCN1C(=O)CCC1=O (some centres undefined)	-2.7%
CN(C)CCOC(=O)COc1ccc(Cl)cc1	-2.9%
O=c1[nH]cc(F)c(=O)[nH]1	0.8% (active)
O=C1N=C(O)C(c2ccccc2)(c2ccccc2)N1	-3.8%
CNC[C@H](O)c1ccc(O)c(O)c1	8.4% (active)
NCC(O)c1ccc(O)c(O)c1 (centres undefined)	7.1% (active)
CC#C[C@]1(O)CC[C@H]2[C@@H]3CCC4=CC(=O)CCC4=C3[C@@H](c3ccc(N(C)C)cc3)C[C@@]21C	29.9% (active)
COc1cc2nc(N3CCN(C(=O)c4ccco4)CC3)nc(N)c2cc1OC	-0.3%
CC1(C)C(=O)N(CCN2CCC(C(=O)c3ccc(F)cc3)CC2)c2ccccc21	-1.4%
CN1CCN2c3ccccc3Cc3ccccc3C2C1 (centres undefined)	-1.9%
CC(=O)SC1CC2=CC(=O)CC[C@]2(C)C2CC[C@@]3(C)C(CC[C@@]34CCC(=O)O4)C12 (some centres undefined)	-4.3%
CC[C@@H](CO)Nc1nc(NCc2ccccc2)c2ncn(C(C)C)c2n1	6.3% (active)
O=C(/C=C/c1ccc(O)cc1)c1ccc(O)cc1O	20.8% (active)

SMILES	inhibition
Nc1ncn([C@@H]2O[C@H](CO)[C@H](O)C2O)c(=O)n1 (some centres undefined)	-0.8%
CCCn1c(=O)c2c(ncn2C)n(CCC)c1=O	4.1% (active)
c1ccc2c(c1)CCC[C@H]2Nc1nc2ccccc2[nH]1	12.1% (active)
NC(=O)c1cc[n+](CC2=C(C(=O)O)N3C(=O)[C@@H](NC(=O)[C@@H](c4ccccc4)S(=O)(=O)[O-])[C@H]3SC2)cc1	-1%
NC(=S)c1ccc[n+]([C@@H]2O[C@@H](COP(=O)([O-])OP(=O)(O)OC[C@H]3O[C@@H](n4cnc5c(N)ncnc54)C(OP(=O)(O)O)[C@H]3O)C(O)C2O)c1 (some centres undefined)	3.1% (active)
O=C(O)C1CCCN(CCC=C(c2ccccc2)c2ccccc2)C1 (centres undefined)	-3.9%
COc1ccccc1N1CCN(CCCCNC(=O)c2ccc3ccccc3c2)CC1	12.2% (active)
CC1(C)CCC=[N+]1[O-]	-1.5%
Cc1cc(C(C)(C)C)c(O)c(C)c1CC1=NCCN1	-1.4%
O=c1onc2cnc3ccccc3n12	1.7% (active)
C=Cc1c(C)c2cc3[nH]c(cc4nc(cc5nc(cc1[nH]2)C(C)=C5CCC(=O)O)C(CCC(=O)O)=C4C)c(C)c3C=C	-1.1%
N[C@@H](CC(=O)O)C(=O)O	4.2% (active)
CC(C)Cc1ccc(C(C)C(=O)O)cc1 (centres undefined)	5.8% (active)
CCNC(=O)N1CCN(CCCC(c2ccc(F)cc2)c2ccc(F)cc2)CC1	-0.9%
Fc1ccc(C(c2ccc(F)cc2)N2CCN(C/C=C/c3ccccc3)CC2)cc1	0.4% (active)
C#C[C@]1(O)CC[C@H]2[C@@H]3CCC4=Cc5oncc5CC4(C)[C@H]3CCC21C (some centres undefined)	3.6% (active)
CC(=O)OCC(=O)[C@@]1(O)CC[C@H]2[C@@H]3CCC4=CC(=O)CC[C@]4(C)[C@H]3C(=O)C[C@@]21C	-7.3%
C=C/C(C)=C/[C@@]1(C)SC(=O)C(C)=C1O	-4.2%
CC(C)NCC(O)COc1ccc(COCCOC(C)C)cc1 (centres undefined)	3.9% (active)
CCCCCCCCCC(=O)NC(CN1CCOCC1)[C@H](O)c1ccccc1 (some centres undefined)	4.7% (active)
CCCCCCCC/C=C\CCCCCCCC(=O)NCCO	6.9% (active)
O=C(O)c1cc2cc(Cc3cccnc3)ccc2o1	-7.8%
C[C@H](Cc1ccccc1)Nc1ncnc2c1ncn2[C@@H]1O[C@H](CO)[C@H](O)C1O (some centres undefined)	1.4% (active)
O=C1Cc2cc(CCN3CCN(c4nsc5ccccc45)CC3)c(Cl)cc2N1	8.8% (active)
CCCCCCCCCCC(C)(C)C(=O)Nc1c(OC)cc(OC)cc1OC	-1%

SMILES	inhibition
C=C1C[C@@]23CC[C@H]4[C@@](C)(CCC[C@@]4(C)C(=O)O)[C@@H]2CC[C@]1(O)C3	-3.8%
O=C1NC(c2cccc([N+](=O)[O-])c2)=CCN1c1ccccc1O	3.1% (active)
CCN(CC)CCCCCCCCOC(=O)c1cc(OC)c(OC)c(OC)c1	6.2% (active)
Nc1nc2c(cnn2CCc2ccccc2)c2nc(-c3ccco3)nn12	1.8% (active)
N[C@@H](Cc1c[nH]c2ccccc12)C(=O)O	-0.2%
NC1(C(=O)O)CCc2cc(C(=O)O)ccc21 (centres undefined)	-2.9%
CO/N=C(\C(=O)N[C@@H]1C(=O)N2C(C(=O)O)=C(CSc3nc(=O)c(O)nn3C)CSC12)c1csc(N)n1 (some centres undefined)	-1.9%
CC(C)(Oc1ccc(C2CC2(Cl)Cl)cc1)C(=O)O (centres undefined)	2.5% (active)
C#CC(N)CCC(=O)O (centres undefined)	5.9% (active)
O=C(O)CP(=O)(O)O	-4%
O=C(O)c1cc(=O)c2c(Cl)cc(Cl)cc2[nH]1	-1%
CN(C)c1ccc(/C=C2\C(=O)Nc3ccccc32)cc1	42.8% (active)
COC(=O)C(N)Cc1ccc(Cl)cc1 (centres undefined)	9.7% (active)
Oc1ccc(C2CNCCc3c2cc(O)c(O)c3Cl)cc1 (centres undefined)	30% (active)
N[C@@H](Cc1ccc(F)cc1)C(=O)O	0.8% (active)
CC(C)NCC(O)c1cc(O)cc(O)c1 (centres undefined)	-2.6%
Nc1c2c(nc3ccccc13)CCCC2	-3.1%
O=C(O)c1ccccc1Nc1cccc(OCc2ccc3ccccc3n2)c1	7.4% (active)
O=C1c2ccccc2C(=O)c2c(NCCc3ccc(O)cc3)ccc(NCCc3ccc(O)cc3)c21	11% (active)
O=C(O)CCCCCCCC(=O)O	-1.7%
CCN(CC)CC#CCOC(=O)C(O)(c1ccccc1)C1CCCCC1 (centres undefined)	-2.5%
C=C(C)C1CC=C(C(=O)O)CC1 (centres undefined)	-1.3%
CC(N)(C(=O)O)c1ccc(C(=O)O)cc1 (centres undefined)	-3.7%
CC(C)(C)NCC(O)COc1cccc2[nH]c(=O)[nH]c12 (centres undefined)	0.2% (active)
CN1Cc2sccc2C(c2ccc(O)c(O)c2)C1 (centres undefined)	23.4% (active)

SMILES	inhibition
Fc1cccc(/C=N/N=C/c2cccc(F)c2)c1	1.9% (active)
CC1=C(C)C(=O)C(CCCCC#CCCCC#CCO)=C(C)C1=O	5.7% (active)
CC[C@H](NC(=O)c1c(C)c(-c2ccccc2)nc2ccccc12)c1ccccc1	-2%
Cc1nc(N=Nc2ccc(C(=O)O)cc2)c(COP(=O)(O)O)c(C=O)c1O	0.9% (active)
NC1CONC1=O (centres undefined)	-3.5%
Ic1ccc(N2CCN(Cc3c[nH]c4ncccc34)CC2)cc1	15.6% (active)
O=C(O)c1cc(=O)cc(C(=O)O)[nH]1	-2%
CN[C@H](CC(=O)O)C(=O)O	2.3% (active)
CC1=C(C(=O)O)N2C(=O)[C@@H](NC(=O)C(N)C3=CCC=CC3)[C@H]2SC1 (some centres undefined)	-1.3%
CC(C)NC[C@H](O)COc1cccc2[nH]ccc12	-0.8%
NC(N)=N[C@@H](CCC(=O)O)C(=O)O	0.9% (active)
CC(=O)OCC1=C(C(=O)O)N2C(=O)[C@@H](NC(=O)Cc3cccs3)[C@H]2SC1	1% (active)
N=C(N)SCCc1cnc[nH]1	2.7% (active)
CN1CCN(CCCN2c3ccccc3Sc3ccc(Cl)cc32)CC1	46.5% (active)
COCC(=O)O[C@]1(CCN(C)CCCc2nc3ccccc3[nH]2)CCc2cc(F)ccc2[C@@H]1C(C)C	-5.7%
CCn1cc(C(=O)O)c(=O)c2cc3c(cc21)OCO3	2.6% (active)
NC(=O)c1ccc2[nH]ccc2c1	0.6% (active)
CSc1ccccc1N1CCN(CCCCCC(=O)NC2CCCc3ccccc32)CC1 (centres undefined)	-1.2%
COc1cc2c(cc1OC)-c1cc(=Nc3c(C)cc(C)cc3C)n(C)c(=O)n1CC2	-1.4%
COc1cc(/C=C(\C#N)C(=O)c2ccc(O)c(O)c2)cc(I)c1O	27.3% (active)
C[C@H]1O[C@@H](n2cc(F)c(=O)[nH]c2=O)[C@H](O)[C@@H]1O	4.5% (active)
CC(/C=C/c1cccc(Oc2ccc(F)cc2)c1)N(O)C(N)=O (centres undefined)	2.4% (active)
CC12CC3CC(C)(C1)CC(N)(C3)C2	3.5% (active)
O=C(O)CC1CCCc2ccccc2C1O (centres undefined)	-2.6%

From PubChem BioAssay AID1347418 (Sanford-Burnham Center for Chemical Genomics, 2020)
